The values that follow come from PubChem BioAssay AID2061306 (National Center for Advancing Translational Sciences (NCATS), 2025).

Inconclusive results are not listed. Activity calls are given as the source filed them. Calls follow the shape of the dose curve; as a rule, active = well fitted inhibition curve with a large enough effect; inconclusive = small, poorly fitted or top-dose-only effect; inactive = flat fitted curve, though single readings scatter.

This test in a line: Identification of antibody-drug conjugate (ADC) payloads which are substrates of ATP-binding cassette drug efflux transporters: ABCB1-HEK293-pcDNA cell line. Conditions: HEK293 empty-vector (pcDNA) control viability, CellTiter-Glo, 48 h. An excerpt: Antibody-drug conjugates (ADCs) feature an antibody recognizing a specific protein joined to a potent toxic payload. Numerous antibody-drug conjugates have received FDA approval; however, clinical resistance arises. Resistance mechanisms include decreased expression or mutation of the antibody target, impaired payload release, or increased expression of ATP-binding cassette (ABC) efflux transporters associated with multidrug resistance. We therefore sought to characterize the interaction of ABC multidrug transporters with ADC payloads. We performed a high-throughput screen with 27 common ADC payloads using cells lines expressing ABC transporters P-glycoprotein (P-gp, encoded by ABCB1) or ABCG2 (encoded by ABCG2). Confirmatory assays were also performed using cells transfected to express P-gp, ABCG2, or MRP1 (encoded by ABCC1). Several commonly used ADC payloads were substrates of P-gp, including calicheamicin gamma1, monomethyl auristatin E, DM1, and DM4. All the pyrrolobenzodiazepines tested - SJG136, SGD-1882, SG2057, and SG3199 - were substrates of P-gp, ABCG2, and MRP1. […] These findings highlight the risk of transporter-mediated resistance with certain ADC payloads and underscore the importance of selecting payloads that evade ABC transporter recognition in future ADC development.
HEK-293 cells were transfected with empty vector (pcDNA) or vector containing the human ABCB1 (MDR-19), ABCG2 (R-5), or ABCC1 gene (MRP1) and were maintained in EMEM with 2 mg/mL G418 added to maintain transporter expression. The HeLa derivative KB-3-1 and the P-gp overexpressing KB-8-5-11 subline were maintained in DMEM; KB-8-5-11 additionally received 100 ng/mL colchicine. H460 parental cells were obtained from the Division of Cancer Treatment and Diagnosis Tumor Repository, National Cancer Institute at Frederick, MD and were cultured in RPMI. The ABCG2 expressing subline H460 MX20 was generated by selecting H460 cells in 20 nM mitoxantrone. Media in all cases was supplemented with 10% FBS and 1% penicillin-streptomycin. We explored 27 common ADC payloads, in two orthogonal, paired cell line sets-a drug selected and transfected set for each transporter--to identify substrates of the ABC transporters P-gp and ABCG2. Compounds were sourced from Levena Biopharma (San Diego, CA), Selleck Chem (Houston, TX), ChemieTek (Indianapolis, IN), or Microsource Discovery Systems (Gaylordsville, CT). Screening was performed as previously described. Briefly, cells were plated at a density of 500 cells/well in 1536 well plates with compounds added using a 1536-head pin tool (Kalypsys, San Diego CA). Cells were incubated with cytotoxic drugs and processed with CellTiter Glo reagent (Promega, Madison, WI) to determine viability after 48 hours. P-gp substrates were identified by comparing compound activity between paired sets of low-expressing (sensitive) and over-expressing (resistant) cell lines.
Consider `CCN(C(C)=O)[C@H]1CO[C@@H](O[C@H]2[C@H](O[C@H]3C#C/C=C\C#C[C@]4(O)CC(=O)C(NC(=O)OC)=C3/C4=C\CSSSC)O[C@H](C)[C@@H](NO[C@H]3C[C@H](O)[C@H](SC(=O)c4c(C)c(I)c(O[C@@H]5O[C@@H](C)[C@H](O)[C@@H](OC)[C@H]5O)c(OC)c4OC)[C@@H](C)O3)[C@@H]2O)C[C@@H]1OC`, for which the Potency is 1.5 nM (active).

For `CCN[C@H]1CO[C@@H](O[C@H]2[C@H](O[C@H]3C#C/C=C\C#C[C@]4(O)CC(=O)C(NC(=O)OC)=C3/C4=C\CSSSC)O[C@H](C)[C@@H](NO[C@H]3C[C@H](O)[C@H](SC(=O)c4c(C)c(I)c(O[C@@H]5O[C@@H](C)[C@H](O)[C@@H](OC)[C@H]5O)c(OC)c4OC)[C@@H](C)O3)[C@@H]2O)C[C@@H]1OC`, the Potency is 0.2 nM (active).

With `COc1ccc(C2=CN3C(=O)c4cc(OC)c(OCCCOc5cc6c(cc5OC)C(=O)N5C=C(c7ccc(N)cc7)C[C@@H]5C=N6)cc4N=C[C@H]3C2)cc1`, the Potency was 1.3 nM (active).

In the case of `COc1cccc2c1C(=O)c1c(O)c3c(c(O)c1C2=O)C[C@@](O)(C(=O)CO)C[C@@H]3O[C@H]1C[C@H]2[C@H](O[C@@H]3[C@@H](OC)OCCN32)[C@H](C)O1`, the Potency was 0.0334 nM (active).

Turning to `CN(C)CCOc1ccc2[nH]c(C(=O)N3C[C@@H](CCl)c4c3cc(O)c3ccccc43)cc2c1`, the Potency was 0.4 nM (active).

For the molecule `CCc1c2c(nc3ccc(O)cc13)-c1cc3c(c(=O)n1C2)COC(=O)[C@]3(O)CC`, the Potency is 4.7 nM (active).

Consider `COc1cccc2c1C(=O)c1c(O)c3c(c(O)c1C2=O)C[C@@](O)(C(=O)CO)C[C@@H]3O[C@H]1C[C@H](N)[C@H](O)[C@H](C)O1`, for which the Potency is 29.8 nM (active).

Turning to `CC(C)(C)OC(=O)Nc1ccc2[nH]c(C(=O)N3C[C@@H](CCl)c4c3cc(O)c3ccccc43)cc2c1`, the Potency was 8.4 nM (active).

With `COc1cc2cc(c1Cl)N(C)C(=O)C[C@H](O)[C@]1(C)O[C@H]1[C@H](C)C1C[C@@](O)(NC(=O)O1)[C@H](OC)/C=C/C=C(\C)C2`, the Potency was 2980 nM (active).

As for `COC(=O)c1cc2c3c(cc(O)c2[nH]1)N(C(=O)c1cc2cc(OC)c(OC)c(OC)c2[nH]1)CC3CCl` (stereo not given), the Potency was 0.4 nM (active).
